Experimental data from PubChem BioAssay (NCI).
About 79,000 compounds went through this panel and 15% of them were active in at least one assay; those are over-represented in the sample as a whole. Calls of active or inactive are those of the source. Cut-off read from the data, not from the text of the source: active = growth inhibition above about 70%; inactive = the rest.

Columns and labels:
[1] = NCI Yeast Anticancer Drug Screen. Data for the rad50 strain (AID 155);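 note: 0% = growth of vehicle-only cultures of the same strain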; settings: S. cerevisiae rad50 strain growth inhibition, hits give high values
Summary of the method: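 Genetically altered yeast (DNA repair pathway); compound treatment; growth inhibition vs vehicle ctrl.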

[2] = NCI Yeast Anticancer Drug Screen. Data for the mec2-1 strain (AID 157); settings: S. cerevisiae mec2-1 strain, hits give high values
Summary of the method: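 Each compound was tested on mec2-1 yeast, a strain altered in DNA damage repair or cell cycle control. Growth inhibition is reported relative to vehicle.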

[3] = NCI Yeast Anticancer Drug Screen. Data for the sgs1 mgt1 strain (AID 161);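 note: 0% = growth of cultures given vehicle only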; settings: S. cerevisiae sgs1 mgt1 strain, hits give high values
Summary of the method: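 Test agents were incubated with a DNA-repair-mutant yeast strain. Growth was then read and compared against vehicle-treated controls.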

[4] = NCI Yeast Anticancer Drug Screen. Data for the cln2 rad14 strain (AID 165);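 note: 0% = growth equal to vehicle treated cultures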; settings: S. cerevisiae cln2 rad14 strain, hits give high values
Summary of the method: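 Test compounds were added to cln2 rad14 yeast cultures; inhibition of growth was then determined by comparison with vehicle treatment.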

[5] = NCI Yeast Anticancer Drug Screen. Data for the bub3 strain (AID 167); settings: S. cerevisiae bub3 mutant strain, hits give high values
Summary of the method: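 Yeast carrying a defined mutation is treated with each compound, and growth is compared with that of vehicle-exposed cells to give inhibition.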

[6] = NCI Yeast Anticancer Drug Screen. Data for the mlh1 rad18 strain (AID 175); settings: S. cerevisiae mlh1 rad18 strain growth inhibition, hits give high values
Summary of the method: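 Inhibition values reflect reduced growth of mutant yeast versus vehicle-treated controls following compound exposure; the mutations affect DNA damage repair.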

[7] = at 5.0 µM (retest, dose inferred, filed as 0.5)
[8] = at 50.0 µM (retest, dose inferred, filed as 5.0)

Measured: growth inhibition

O=C(O)CCC(=O)NCCNC(=O)CC(=O)O
inactive: [1]; [7] -152% | [1]; [8] -162% | [1]; at 50.0 µM 10.7% | [2]; [7] -52% | [2]; [8] -51% | [2]; at 50.0 µM -14.8% | [3]; [7] -57% | [3]; [8] -63% | [3]; at 50.0 µM 43% | [4]; [7] -52% | [4]; [8] -48% | [4]; at 50.0 µM 36.3% | [5]; [7] -68% | [5]; [8] -79% | [5]; at 50.0 µM -1.55% | [6]; [7] -116% | [6]; [8] -107% | [6]; at 50.0 µM 9%

CC(C)(C)C1=CC(=CC=C2C=CN(CCO)C=C2)C=C(C(C)(C)C)C1=O
active: [1]; [8] 98% | [6]; [8] 73% | [6]; at 50.0 µM 97%
inactive: [1]; [7] -2% | [1]; at 50.0 µM 29.1% | [2]; [7] 0% | [2]; [8] 28% | [2]; at 50.0 µM 35.5% | [3]; [7] -3% | [3]; [8] 51% | [3]; at 50.0 µM 24.6% | [4]; [7] 0% | [4]; [8] 60% | [4]; at 50.0 µM 31.8% | [5]; [7] -5% | [5]; [8] 28% | [5]; at 50.0 µM 31.6% | [6]; [7] -6%

C1=C(C2=CCCc3ccccc32)c2ccccc2CC1
active: [6]; at 50.0 µM 74.9%
inactive: [1]; [7] -1% | [1]; [8] 36% | [1]; at 50.0 µM 30.4% | [2]; [7] -5% | [2]; [8] 27% | [2]; at 50.0 µM 34.5% | [3]; [7] -3% | [3]; [8] 50% | [3]; at 50.0 µM 31.9% | [4]; [7] -4% | [4]; [8] 59% | [4]; at 50.0 µM -45.8% | [5]; [7] -2% | [5]; [8] 34% | [5]; at 50.0 µM 5.5% | [6]; [7] -1% | [6]; [8] 43%

O=c1cc(-c2ccccc2)oc2ccc(-c3ccc4oc(-c5ccccc5)cc(=O)c4c3)cc12
active: [3]; [8] 82% | [5]; [8] 89% | [6]; at 50.0 µM 87.8%
inactive: [1]; [7] 8% | [1]; [8] 40% | [1]; at 50.0 µM 37.3% | [2]; [7] 7% | [2]; [8] 16% | [2]; at 50.0 µM 40.6% | [3]; [7] -10% | [3]; at 50.0 µM 31.7% | [4]; [7] -1% | [4]; [8] 39% | [4]; at 50.0 µM 28.4% | [5]; [7] 5% | [5]; at 50.0 µM 59% | [6]; [7] 13% | [6]; [8] 25%

Nc1nnc(-c2cc(=O)c3cc(Cl)ccc3o2)s1
inactive: [1]; [7] -1% | [1]; [8] 13% | [1]; at 50.0 µM 60% | [2]; [7] -1% | [2]; [8] 8% | [2]; at 50.0 µM 20.4% | [3]; [7] -2% | [3]; [8] 6% | [3]; at 50.0 µM 20.1% | [4]; [7] -2% | [4]; [8] 11% | [4]; at 50.0 µM 10.7% | [5]; [7] 3% | [5]; [8] 11% | [5]; at 50.0 µM 22.4% | [6]; [7] -1% | [6]; [8] 10% | [6]; at 50.0 µM 10.4%

c1ccc2c(c1)Sc1nccc3ccnc-2c13
active: [1]; [7] 92% | [1]; [8] 95% | [1]; at 50.0 µM 82.3% | [2]; [8] 93% | [2]; at 50.0 µM 79.3% | [3]; [8] 92% | [3]; at 50.0 µM 80.7% | [4]; [8] 88% | [4]; at 50.0 µM 72.8% | [5]; [8] 92% | [5]; at 50.0 µM 79.7% | [6]; [8] 91% | [6]; at 50.0 µM 79.2%
inactive: [2]; [7] 28% | [3]; [7] 23% | [4]; [7] 10% | [5]; [7] 25% | [6]; [7] 50%

N#CC1C(=O)NC(=O)C(C#N)C1c1c(Cl)cccc1Cl (stereo unspecified)
inactive: [1]; [7] 5% | [2]; [7] 1% | [2]; [8] 55% | [3]; [7] 4% | [4]; [7] 8% | [4]; [8] 28% | [4]; at 50.0 µM 48.1% | [5]; [7] -7% | [6]; [7] 1%
active: [1]; [8] 72% | [1]; at 50.0 µM 96.2% | [2]; at 50.0 µM 92.5% | [3]; [8] 91% | [3]; at 50.0 µM 94% | [5]; [8] 74% | [5]; at 50.0 µM 91% | [6]; [8] 93% | [6]; at 50.0 µM 94.7%
